Assay in all cases: DAPPL (digital affinity profiling via proximity ligation, sequencing); 10 mM Tris-HCl pH 7.5, 50 mM NaCl, 1 mM DTT, 4% glycerol, room temperature, 30 min; GST-TFs on glutathione beads, 16-mer random dsDNA library, 0.1% formaldehyde crosslink after washing; high values mean tight binding
One assay addresses T1, FEV (Homo sapiens, UniProt Q99581 1-238).
T1 sequence: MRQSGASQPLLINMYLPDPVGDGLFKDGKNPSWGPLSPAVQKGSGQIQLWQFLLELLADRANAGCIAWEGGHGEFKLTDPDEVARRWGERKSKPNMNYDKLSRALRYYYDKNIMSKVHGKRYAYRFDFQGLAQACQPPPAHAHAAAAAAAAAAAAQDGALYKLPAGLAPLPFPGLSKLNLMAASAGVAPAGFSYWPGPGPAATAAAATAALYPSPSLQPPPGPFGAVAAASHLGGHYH
The conditions noted are these: protein: recombinant; tags: N-terminal GST; dsDNA, one strand shown. In short, it runs like this: (§1)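 Binding signal is given per hexamer as its read frequency for a factor divided by its frequency in the tag-only sample. GST-fused human transcription factors were expressed in yeast, captured on glutathione beads, barcoded with DNA and pooled with that sample, then incubated with 200 nmole of a 16-mer random double-stranded DNA library in Tris/NaCl/DTT/glycerol buffer for 30 min at room temperature. The pools were then washed, crosslinked, proximity-ligated, amplified by PCR and sequenced on an Illumina NextSeq500.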

For the next assay, the target named is ETV5 (Homo sapiens, UniProt P41161 1-510). To be noted: protein: recombinant; tags: N-terminal GST; dsDNA, one strand shown. In short, it runs like this:
as §1

The target of another assay is HSF1 (Homo sapiens, UniProt Q00613 1-529). The conditions noted are these: protein: recombinant; tags: N-terminal GST; chain copies: 3; dsDNA, one strand shown. In short, it runs like this:
as §1

The target of the next assay is T2, SPIC (Homo sapiens, UniProt Q8N5J4 1-248).
T2 sequence: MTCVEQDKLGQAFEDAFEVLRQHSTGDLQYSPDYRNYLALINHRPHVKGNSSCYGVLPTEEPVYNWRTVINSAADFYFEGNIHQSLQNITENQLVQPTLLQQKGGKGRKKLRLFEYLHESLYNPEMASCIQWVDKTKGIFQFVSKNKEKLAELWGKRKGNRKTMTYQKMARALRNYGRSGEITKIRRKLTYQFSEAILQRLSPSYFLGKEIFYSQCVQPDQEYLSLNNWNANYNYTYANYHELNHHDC
The conditions noted are these: protein: recombinant; tags: N-terminal GST; dsDNA, one strand shown. The procedure, abridged: as §1

The target in a further assay is ELF4 (Homo sapiens, UniProt Q99607 1-663). The conditions noted are these: protein: recombinant; tags: N-terminal GST; dsDNA, one strand shown. In short, it runs like this: as §1
Sequence of ELF4 (Q99607 whole entry): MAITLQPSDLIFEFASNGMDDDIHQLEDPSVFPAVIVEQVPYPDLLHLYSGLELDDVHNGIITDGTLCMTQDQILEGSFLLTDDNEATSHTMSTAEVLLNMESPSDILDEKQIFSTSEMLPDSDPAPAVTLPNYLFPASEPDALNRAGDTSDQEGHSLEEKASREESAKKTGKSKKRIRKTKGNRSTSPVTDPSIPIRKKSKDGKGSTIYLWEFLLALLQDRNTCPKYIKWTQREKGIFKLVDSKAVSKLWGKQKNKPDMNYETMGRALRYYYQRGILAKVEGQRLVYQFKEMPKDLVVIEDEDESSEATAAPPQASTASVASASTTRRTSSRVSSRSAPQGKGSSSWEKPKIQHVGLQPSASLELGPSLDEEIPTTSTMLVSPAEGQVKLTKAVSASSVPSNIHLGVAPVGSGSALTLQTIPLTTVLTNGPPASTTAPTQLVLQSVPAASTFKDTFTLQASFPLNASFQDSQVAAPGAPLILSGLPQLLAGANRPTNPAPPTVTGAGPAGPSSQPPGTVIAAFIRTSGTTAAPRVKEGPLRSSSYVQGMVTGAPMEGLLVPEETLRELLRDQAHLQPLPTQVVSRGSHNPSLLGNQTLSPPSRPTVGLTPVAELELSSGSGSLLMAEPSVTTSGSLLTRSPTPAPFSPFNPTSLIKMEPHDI
The next assay has as its target T3, ELK4 (Homo sapiens, UniProt P28324-2 1-405).
T3 sequence: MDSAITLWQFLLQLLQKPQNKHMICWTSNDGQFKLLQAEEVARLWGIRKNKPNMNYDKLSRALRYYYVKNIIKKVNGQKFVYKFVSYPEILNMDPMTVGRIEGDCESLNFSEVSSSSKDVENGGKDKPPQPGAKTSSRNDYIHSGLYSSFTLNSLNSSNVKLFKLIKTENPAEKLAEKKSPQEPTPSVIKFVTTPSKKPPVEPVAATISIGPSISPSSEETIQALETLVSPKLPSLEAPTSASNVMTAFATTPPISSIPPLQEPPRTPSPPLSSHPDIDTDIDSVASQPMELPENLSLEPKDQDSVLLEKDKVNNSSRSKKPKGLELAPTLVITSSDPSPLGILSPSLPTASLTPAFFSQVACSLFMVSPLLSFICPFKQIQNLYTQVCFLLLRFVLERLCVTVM
To be noted: protein: recombinant; tags: N-terminal GST; dsDNA, one strand shown. In short, it runs like this:
as §1

The target in the next assay is T4, ETV2 (Homo sapiens, UniProt O00321 1-342).
T4 sequence: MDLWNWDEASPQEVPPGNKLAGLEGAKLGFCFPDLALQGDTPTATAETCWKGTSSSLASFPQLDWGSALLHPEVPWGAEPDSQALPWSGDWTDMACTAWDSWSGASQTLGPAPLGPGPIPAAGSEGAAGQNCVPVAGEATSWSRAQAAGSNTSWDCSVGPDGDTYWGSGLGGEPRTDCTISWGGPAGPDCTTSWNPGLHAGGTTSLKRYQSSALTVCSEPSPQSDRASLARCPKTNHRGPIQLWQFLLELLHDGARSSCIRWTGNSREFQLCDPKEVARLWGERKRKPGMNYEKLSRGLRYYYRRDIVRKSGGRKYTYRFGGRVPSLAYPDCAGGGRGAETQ
The conditions noted are these: protein: recombinant; tags: N-terminal GST; dsDNA, one strand shown. The procedure, abridged: as §1

The target in the next assay is T5, ELF3 (Homo sapiens, UniProt P78545 1-371).
T5 sequence: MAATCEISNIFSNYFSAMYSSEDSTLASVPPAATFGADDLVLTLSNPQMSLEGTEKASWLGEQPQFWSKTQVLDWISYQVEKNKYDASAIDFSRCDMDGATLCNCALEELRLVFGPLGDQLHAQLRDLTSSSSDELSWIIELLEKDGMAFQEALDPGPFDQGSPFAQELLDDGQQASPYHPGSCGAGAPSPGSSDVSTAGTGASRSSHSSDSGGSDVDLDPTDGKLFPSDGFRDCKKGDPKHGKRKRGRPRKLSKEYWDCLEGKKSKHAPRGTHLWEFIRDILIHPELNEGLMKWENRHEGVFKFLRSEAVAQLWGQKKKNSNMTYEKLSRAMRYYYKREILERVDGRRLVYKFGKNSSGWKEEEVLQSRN
To be noted: protein: recombinant; tags: N-terminal GST; dsDNA, one strand shown. In short, it runs like this:
as §1

The target in the next assay is CRX (Homo sapiens, UniProt O43186 1-299). The conditions noted are these: protein: recombinant; tags: N-terminal GST; dsDNA, one strand shown. In short, it runs like this: as §1
Sequence of CRX (O43186 whole entry): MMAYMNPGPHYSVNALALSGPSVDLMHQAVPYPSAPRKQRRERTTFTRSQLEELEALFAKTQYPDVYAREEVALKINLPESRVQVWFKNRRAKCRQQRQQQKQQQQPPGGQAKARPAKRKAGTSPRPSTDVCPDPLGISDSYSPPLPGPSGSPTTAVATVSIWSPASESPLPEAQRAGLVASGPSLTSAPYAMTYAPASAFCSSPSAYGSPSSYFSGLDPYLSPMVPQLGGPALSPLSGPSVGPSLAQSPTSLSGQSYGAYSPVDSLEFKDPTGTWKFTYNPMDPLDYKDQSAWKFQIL
Another assay has as its target ETV1 (Homo sapiens, UniProt P50549 1-477). The conditions noted are these: protein: recombinant; tags: N-terminal GST; dsDNA, one strand shown. The procedure, abridged: as §1
A further assay concerns the target T6, ERF (Homo sapiens, UniProt P50548 1-548).
T6 sequence: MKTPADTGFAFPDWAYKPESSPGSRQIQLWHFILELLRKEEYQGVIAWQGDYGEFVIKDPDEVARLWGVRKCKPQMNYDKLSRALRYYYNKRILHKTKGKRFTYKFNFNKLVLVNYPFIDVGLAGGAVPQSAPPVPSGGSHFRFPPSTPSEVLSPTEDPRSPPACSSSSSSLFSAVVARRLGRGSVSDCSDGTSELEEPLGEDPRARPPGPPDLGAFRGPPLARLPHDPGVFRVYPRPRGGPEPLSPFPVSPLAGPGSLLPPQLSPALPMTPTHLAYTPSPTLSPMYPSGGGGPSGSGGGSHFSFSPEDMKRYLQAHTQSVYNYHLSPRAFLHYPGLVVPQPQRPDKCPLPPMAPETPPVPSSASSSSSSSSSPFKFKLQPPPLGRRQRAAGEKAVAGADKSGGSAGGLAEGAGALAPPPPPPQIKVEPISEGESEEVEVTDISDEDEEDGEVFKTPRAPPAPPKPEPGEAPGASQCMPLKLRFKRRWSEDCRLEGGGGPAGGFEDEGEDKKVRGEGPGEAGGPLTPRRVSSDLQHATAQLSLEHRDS
To be noted: protein: recombinant; tags: N-terminal GST; dsDNA, one strand shown. In short, it runs like this: as §1

A further assay has as its target T7, ETV3L (Homo sapiens, UniProt Q6ZN32 1-361).
T7 sequence: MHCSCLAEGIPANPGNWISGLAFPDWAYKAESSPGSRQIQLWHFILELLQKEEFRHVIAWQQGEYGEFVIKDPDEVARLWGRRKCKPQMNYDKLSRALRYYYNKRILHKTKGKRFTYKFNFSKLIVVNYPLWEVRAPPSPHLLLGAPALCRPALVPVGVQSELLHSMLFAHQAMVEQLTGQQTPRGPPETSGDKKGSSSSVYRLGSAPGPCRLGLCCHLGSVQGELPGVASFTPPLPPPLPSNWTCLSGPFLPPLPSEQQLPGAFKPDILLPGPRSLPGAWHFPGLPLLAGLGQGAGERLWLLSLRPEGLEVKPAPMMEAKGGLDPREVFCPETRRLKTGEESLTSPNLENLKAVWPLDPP
To be noted: protein: recombinant; tags: N-terminal GST; dsDNA, one strand shown. The procedure, abridged: as §1

The target of a further assay is T8, ETS2 (Homo sapiens, UniProt P15036 1-469).
T8 sequence: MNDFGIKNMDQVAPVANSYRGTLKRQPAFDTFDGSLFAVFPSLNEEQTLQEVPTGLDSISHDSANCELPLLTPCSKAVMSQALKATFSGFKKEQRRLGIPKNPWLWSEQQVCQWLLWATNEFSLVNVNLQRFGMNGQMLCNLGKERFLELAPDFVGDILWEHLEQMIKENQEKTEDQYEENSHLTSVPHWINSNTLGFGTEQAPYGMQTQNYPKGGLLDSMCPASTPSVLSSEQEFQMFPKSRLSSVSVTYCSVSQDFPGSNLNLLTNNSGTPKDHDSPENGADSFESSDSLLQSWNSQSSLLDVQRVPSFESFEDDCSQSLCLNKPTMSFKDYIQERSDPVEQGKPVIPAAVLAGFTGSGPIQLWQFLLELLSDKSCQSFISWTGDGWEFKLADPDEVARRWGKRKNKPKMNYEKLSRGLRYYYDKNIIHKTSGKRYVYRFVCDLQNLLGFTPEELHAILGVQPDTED
The conditions noted are these: protein: recombinant; tags: N-terminal GST; dsDNA, one strand shown. The procedure, abridged: as §1

In the next assay the target is T9, SPDEF (Homo sapiens, UniProt O95238 1-335).
T9 sequence: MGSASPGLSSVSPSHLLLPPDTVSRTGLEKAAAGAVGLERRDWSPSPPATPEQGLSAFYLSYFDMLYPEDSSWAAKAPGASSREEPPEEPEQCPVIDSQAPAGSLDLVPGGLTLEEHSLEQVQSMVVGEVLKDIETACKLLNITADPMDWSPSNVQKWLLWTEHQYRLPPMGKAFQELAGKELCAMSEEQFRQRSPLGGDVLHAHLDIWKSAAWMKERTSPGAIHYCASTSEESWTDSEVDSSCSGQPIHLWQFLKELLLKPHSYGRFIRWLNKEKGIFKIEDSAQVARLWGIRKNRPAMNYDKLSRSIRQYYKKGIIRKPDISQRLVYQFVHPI
To be noted: protein: recombinant; tags: N-terminal GST; dsDNA, one strand shown. In short, it runs like this: as §1

The target in another assay is T10, ETV7 (Homo sapiens, UniProt Q9Y603 1-341).
T10 sequence: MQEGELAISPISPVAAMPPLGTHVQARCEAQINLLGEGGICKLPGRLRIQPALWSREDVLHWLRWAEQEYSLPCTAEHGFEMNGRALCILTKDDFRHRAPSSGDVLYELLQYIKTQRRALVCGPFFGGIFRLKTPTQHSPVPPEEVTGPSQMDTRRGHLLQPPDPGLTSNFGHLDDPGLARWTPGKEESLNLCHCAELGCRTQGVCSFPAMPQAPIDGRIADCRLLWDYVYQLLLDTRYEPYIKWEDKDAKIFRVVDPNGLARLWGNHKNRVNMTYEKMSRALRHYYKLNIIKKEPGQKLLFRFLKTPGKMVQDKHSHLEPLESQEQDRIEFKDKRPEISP
To be noted: protein: recombinant; tags: N-terminal GST; dsDNA, one strand shown. The procedure, abridged:
as §1

For another assay, the target named is T11, ELF5 (Homo sapiens, UniProt Q9UKW6-2 1-255).
T11 sequence: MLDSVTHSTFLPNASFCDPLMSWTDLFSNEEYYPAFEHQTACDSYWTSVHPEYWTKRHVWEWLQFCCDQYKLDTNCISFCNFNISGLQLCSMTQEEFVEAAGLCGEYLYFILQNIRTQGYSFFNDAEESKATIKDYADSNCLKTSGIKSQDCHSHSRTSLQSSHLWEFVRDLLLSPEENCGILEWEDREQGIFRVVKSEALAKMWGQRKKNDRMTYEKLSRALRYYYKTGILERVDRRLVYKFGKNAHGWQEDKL
The conditions noted are these: protein: recombinant; tags: N-terminal GST; dsDNA, one strand shown. In short, it runs like this:
as §1

Another assay has as its target T12, ETV3 (Homo sapiens, UniProt P41162-2 1-143).
T12 sequence: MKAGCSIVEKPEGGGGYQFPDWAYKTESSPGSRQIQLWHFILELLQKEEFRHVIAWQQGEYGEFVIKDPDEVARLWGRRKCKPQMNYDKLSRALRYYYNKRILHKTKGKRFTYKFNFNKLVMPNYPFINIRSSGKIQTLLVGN
To be noted: protein: recombinant; tags: N-terminal GST; dsDNA, one strand shown. In short, it runs like this:
as §1

For a further assay, the target named is ETV6 (Homo sapiens, UniProt P41212 1-452). To be noted: protein: recombinant; tags: N-terminal GST; dsDNA, one strand shown. In short, it runs like this:
as §1

Sequence of HSF1 (Q00613 whole entry): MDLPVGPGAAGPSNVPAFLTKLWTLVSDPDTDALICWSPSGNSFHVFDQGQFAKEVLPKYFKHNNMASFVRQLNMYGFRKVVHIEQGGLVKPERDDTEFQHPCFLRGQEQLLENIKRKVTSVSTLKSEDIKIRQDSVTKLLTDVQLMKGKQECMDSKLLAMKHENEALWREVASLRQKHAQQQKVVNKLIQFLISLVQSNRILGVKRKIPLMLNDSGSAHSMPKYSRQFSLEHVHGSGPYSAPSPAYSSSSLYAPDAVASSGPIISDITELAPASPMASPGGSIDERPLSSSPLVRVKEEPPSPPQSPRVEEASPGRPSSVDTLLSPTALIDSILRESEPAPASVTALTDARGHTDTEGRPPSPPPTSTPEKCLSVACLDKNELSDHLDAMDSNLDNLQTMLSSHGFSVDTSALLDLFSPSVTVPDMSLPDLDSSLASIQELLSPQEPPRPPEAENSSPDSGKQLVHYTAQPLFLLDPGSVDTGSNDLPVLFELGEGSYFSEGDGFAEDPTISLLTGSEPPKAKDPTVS
Sequence of ETV6 (P41212 whole entry): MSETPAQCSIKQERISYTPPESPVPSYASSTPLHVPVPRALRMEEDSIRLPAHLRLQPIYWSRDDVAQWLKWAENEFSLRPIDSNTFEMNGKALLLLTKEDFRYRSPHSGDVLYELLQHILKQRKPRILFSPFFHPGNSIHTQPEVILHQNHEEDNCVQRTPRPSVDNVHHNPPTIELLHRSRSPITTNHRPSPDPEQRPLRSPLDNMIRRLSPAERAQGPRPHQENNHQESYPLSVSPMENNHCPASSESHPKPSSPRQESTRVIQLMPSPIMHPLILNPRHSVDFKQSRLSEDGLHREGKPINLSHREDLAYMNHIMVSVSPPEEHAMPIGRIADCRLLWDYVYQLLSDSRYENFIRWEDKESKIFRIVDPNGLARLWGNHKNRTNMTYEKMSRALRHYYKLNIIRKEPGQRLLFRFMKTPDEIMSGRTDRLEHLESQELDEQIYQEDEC
Sequence of ETV1 (P50549 whole entry): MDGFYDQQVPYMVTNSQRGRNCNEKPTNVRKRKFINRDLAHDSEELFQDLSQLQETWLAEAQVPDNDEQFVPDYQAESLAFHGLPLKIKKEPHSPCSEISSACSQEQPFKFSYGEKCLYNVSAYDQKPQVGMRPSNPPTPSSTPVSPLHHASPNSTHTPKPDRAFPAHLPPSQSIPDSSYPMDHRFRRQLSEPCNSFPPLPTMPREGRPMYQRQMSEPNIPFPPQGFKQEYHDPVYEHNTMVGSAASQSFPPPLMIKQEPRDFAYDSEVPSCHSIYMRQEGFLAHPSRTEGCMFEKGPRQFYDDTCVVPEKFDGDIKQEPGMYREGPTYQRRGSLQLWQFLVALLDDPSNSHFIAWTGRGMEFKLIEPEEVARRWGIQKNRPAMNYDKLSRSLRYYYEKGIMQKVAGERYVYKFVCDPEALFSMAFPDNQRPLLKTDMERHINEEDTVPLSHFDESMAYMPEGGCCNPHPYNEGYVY
Sequence of ETV5 (P41161 whole entry): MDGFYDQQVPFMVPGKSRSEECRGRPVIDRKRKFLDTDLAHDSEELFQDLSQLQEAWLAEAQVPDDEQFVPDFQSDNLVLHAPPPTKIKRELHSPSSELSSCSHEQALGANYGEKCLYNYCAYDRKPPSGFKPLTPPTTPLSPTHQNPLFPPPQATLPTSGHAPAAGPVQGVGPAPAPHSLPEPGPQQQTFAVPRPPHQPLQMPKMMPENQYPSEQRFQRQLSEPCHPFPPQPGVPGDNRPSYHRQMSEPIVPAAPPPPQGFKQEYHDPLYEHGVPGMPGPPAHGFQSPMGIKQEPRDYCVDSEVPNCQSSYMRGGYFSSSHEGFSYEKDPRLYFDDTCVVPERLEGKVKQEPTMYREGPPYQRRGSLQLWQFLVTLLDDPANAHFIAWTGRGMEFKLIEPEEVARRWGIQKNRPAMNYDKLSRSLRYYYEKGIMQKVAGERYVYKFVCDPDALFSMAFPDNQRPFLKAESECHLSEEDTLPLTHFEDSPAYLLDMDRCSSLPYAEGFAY

Turning to TCTCGG, the binding signal with FEV is 1.31 fold enrichment (6-mer frequency, TF over GST control); in the assay with ETV5 it was 1.41 fold enrichment (6-mer frequency, TF over GST control); in the assay with HSF1, 1.89 fold enrichment (6-mer frequency, TF over GST control); with SPIC, 1.1 fold enrichment (6-mer frequency, TF over GST control); with ELF4, 1.4 fold enrichment (6-mer frequency, TF over GST control); with ELK4 it was 1.38 fold enrichment (6-mer frequency, TF over GST control). Also, the binding signal with ETV2 is 1.48 fold enrichment (6-mer frequency, TF over GST control); in the assay with ELF3, 1.33 fold enrichment (6-mer frequency, TF over GST control); with CRX it was 1.44 fold enrichment (6-mer frequency, TF over GST control); in the assay with ETV1, 1.38 fold enrichment (6-mer frequency, TF over GST control); with ERF, 1.24 fold enrichment (6-mer frequency, TF over GST control); with ETV3L, 1.48 fold enrichment (6-mer frequency, TF over GST control). The binding signal with ETS2 is 1.3 fold enrichment (6-mer frequency, TF over GST control); in the assay with SPDEF, 1.24 fold enrichment (6-mer frequency, TF over GST control); with ETV7, 1.23 fold enrichment (6-mer frequency, TF over GST control); with ELF5, 1.32 fold enrichment (6-mer frequency, TF over GST control); with ETV3, 1.37 fold enrichment (6-mer frequency, TF over GST control); with ETV6 it was 1.33 fold enrichment (6-mer frequency, TF over GST control).

Values taken from paper PMC7862700, “An all-to-all approach to the identification of sequence-specific readers for epigenetic DNA modifications on cytosine”.
